Many of the other results were omitted from the sample, so hits are more common in it than they were.
TTR transcr act – increases transthyretin transcription; SH-SY5Y TTR promoter Gaussia luciferase, luminescence; 100% = recombinant luciferase protein wells; activation, % at 16.7 µM; 92,000 tested, 1.3% active;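 active = activation above the mean of all tested compounds plus 3 SD, cut at about 9.5% in these data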;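 also: cells exposed to compounds for one day before reading; 0% = median of all test compound wells on the plate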
TTR inh HuH7 – HuH7 TTR transcription inhibition, counter-screen | shares compounds with TTR transcr act | HuH7 TTR promoter-Gaussia luciferase reporter, luminescence | inhibition, % at 16.7 µM | 1,100 tested, 4% active | AID 1117279;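 active = average inhibition above the solvent-only control wells' mean plus 3 SD, cut at about 15% in these data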;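 also: 0% = cells with DMSO only and 100% = cells with inhibitor control FD; inhibitors lower well luminescence so higher value means more inhibition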
TTR up confirm – confirmation of human transthyretin transcription activators; shares compounds with TTR transcr act; SHSY5Y TTR promoter Gaussia luciferase, luminescence; 100% = purified Lucia enzyme wells, no cells; activation, % at 16.7 µM; 1,100 tested, under 10 active; AID 1117280;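 active = mean activation above a set limit taken from the earlier primary screen, cut at about 11% in these data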;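 also: 0% = DMSO-treated cells and 100% = recombinant Lucia luciferase without cells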
* marks the source's active call; other numbers are inactive results.

SMILES	TTR transcr act	others
CC(C)(C)OC(=O)NCCc1ccccc1/C=C/S(=O)(=O)NC1CCCC1	3.4
c1ccc2sc(-c3csc4c3CCNC4)nc2c1	2.8
O=C(c1ccc(Cl)c(S(=O)(=O)N2CCOCC2)c1)N1CCCC1	-1.3
Cc1ccc(/C=N/NC(=O)Cc2cccs2)o1	0.2
CN1C(=O)c2cc(NC(=O)c3ccc(F)cc3)ccc2OC[C@H]2O[C@H](CC(=O)NC3CCC3)CC[C@H]21	0.6
O=C1C(=O)N(Cc2ccc(-c3ccc(Cl)nc3)cc2)c2ccc(OC(F)(F)F)cc21	-1.4
COc1ccc(CC(=O)NCc2ccccc2)cc1OC	0.1
O=c1ccncn1C1OC(CO)C(O)C1O (stereo not given)	13.2*	TTR inh HuH7=-11.3;TTR up confirm=0.8
COc1ccc2[nH]c3c(c2c1)CCN[C@]31C(=O)N(C)c2ccccc21	0.3
O=C(CSc1nc2ccccc2s1)Nc1ccc2c(c1)OCO2	1.7
COc1cccc(N(C)C(=O)[C@@H](C)[C@@H](O)c2ccc(C(C)=O)cc2)c1	1.2
O=C(N/N=C/c1cccnc1)c1ccco1	1.7
CCC1CCc2sc(C(=O)Nc3cc(S(=O)(=O)N4CCOCC4)ccc3OC)cc2C1 (stereo not given)	-0.5
C[C@@H]1CCN(C2CC2)S(=O)(=O)c2ccc(N3CCC[C@H]3C)cc2O1	-0.3
COC(=O)[C@]12CCCCC=C1N(Cc1ccc(OC)cc1)C(=O)[C@@H]2CC(=O)N1CCCC1	1.6
Cn1nccc1C(=O)N/N=C/c1cccnc1	-1.6
O=C(CSc1nnc(-c2ccccc2)o1)NCC1CCCCC1	12.0*	TTR inh HuH7=-6.3;TTR up confirm=-0.6
O=C1CCCN2N=C(SCC(=O)Nc3ccc([N+](=O)[O-])cc3)SC2=N1	32.1*	TTR inh HuH7=-9.7;TTR up confirm=-0.6
O=C(Nc1ccc(F)cc1)OCc1cn(Cc2ccccc2)nn1	1.0
CCOC(=O)[C@H]1[C@H]2COc3ccc(C)cc3[C@@H]2N2C(=O)c3cc(OC)c(OC)cc3NC(=O)[C@@]12C	1.2
O=C(NNc1nc2ccccc2o1)c1ccccc1	-1.1
COc1cc(/C=C/C(=O)O)cc(S(=O)(=O)NCC2CCCO2)c1OC (stereo not given)	21.6*	TTR inh HuH7=-0.1;TTR up confirm=-0.6
COc1cccc(OCCn2cccc2/C=C2/C(=N)N3OC(C)=CC3=NC2=O)c1	2.2
CCC[C@H]1[C@@H](NC(=S)Nc2ccccc2Cl)CC[C@@]23CCCN2C(=O)CCC[C@@H]13	0.8
CC(C)C(=O)Nc1cccc(-c2nc3ncccc3o2)c1	14.7*	TTR inh HuH7=8.8;TTR up confirm=-0.6
SMILES	TTR transcr act	others
COC(=O)[C@]12CCCCC=C1N(Cc1ccc(OC)cc1)C(=O)[C@@H]2CC(=O)NCCc1ccccc1OC	1.8
O=C(NCCc1ccccc1)OCc1cn(-c2cccc(Cl)c2)nn1	2.5
Cc1ccccc1NC(=O)CCCCCN1C(=O)[C@@H]2Cc3ccccc3CN2C1=O	-1.3
COC(=O)[C@]12C[C@H](CC(=O)NCCCN3CCCC3=O)C(=O)N(Cc3ccc(Cl)cc3Cl)C1=C[C@H](C1CCCC1)O[C@@H]2C	2.7
N#Cc1ccc(Cn2ccc3ccc(-c4ccc5ccn(Cc6ccc(C#N)cc6)c5c4)cc32)cc1	0.3
S=C(Nc1cccc(Cl)c1)OCCN1CCCC12CCC(c1ccccc1)CC2 (stereo not given)	-0.4
O=C(NCCc1ccccc1)OCc1cn(Cc2cccc(F)c2F)nn1	0.7
COC(=O)c1cc(-c2cccc3c2sc2ccccc23)c(=O)n2c1CCC2	-1.3
CCOC(=O)C1=C(C)NC(C)=C(C(=O)OC)C1c1ccco1 (stereo not given)	11.9*	TTR inh HuH7=-22.0;TTR up confirm=1.6
CCOC(=O)c1c(C)n(C)c2ccc(OCC(O)CN3CCCCCC3)cc12 (stereo not given)	-1.2
Cc1ccccc1OCC(=O)OCC(=O)N1CCc2ccccc21	-1.6
Cc1cc(C)nc(NS(=O)(=O)c2ccc(NC(=O)C3CC(=O)N(c4ccccc4)C3)cc2)n1 (stereo not given)	-1.1
CCCC1CCC2(CC1)CCC2OC(=S)Nc1ccccc1OC (stereo not given)	-0.2
CCOC(=O)N1CCN(C(=O)C[C@@H]2C[C@]3(C(=O)OCC)CCC4=C3N(CCC4)C2=O)CC1	0.6
CCOC(=O)c1c(C)[nH]c(C)c1C(=O)COC(=O)c1sccc1C	10.7*	TTR inh HuH7=-15.6;TTR up confirm=-0.4

Screens (PubChem BioAssay)
